High-throughput results deposited in PubChem BioAssay by Sanford-Burnham Center for Chemical Genomics.
tim23-1 inh – growth inhibitors of tim23-1 mutant yeast; inhibition, % at 20 µM; 1.3% of 330,000 active; S. cerevisiae tim23-1 growth, BacTiter-Glo luminescence, 24 h; AID 463212;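 active = growth inhibition of the mutant yeast at or above 50%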;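 note: temperature-sensitive mutant grown at 25 °C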
TIM10 inh – growth inhibitors of TIM10 yeast strain; S. cerevisiae TIM10 strain growth, BacTiter-Glo luminescence, 24 h; inhibition, % at 10 µM; 1.4% of 330,000 active; AID 463195;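 active = inhibition of 40% or more at the single tested concentration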;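 note: wild-type TIM10 isogenic control strain grown at permissive 25 °C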
Mdm2-MdmX inh – human Mdm2/MdmX binding inhibition; O15151+Q00987; SaOS-2 split-luciferase Mdm2/MdmX complementation, luminescence; inhibition, % at 8 µM; 3% of 330,000 active;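 active = inhibition of at least 50% at 8 µM in the primary screen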
Target sequence (O15151 whole entry, looked up): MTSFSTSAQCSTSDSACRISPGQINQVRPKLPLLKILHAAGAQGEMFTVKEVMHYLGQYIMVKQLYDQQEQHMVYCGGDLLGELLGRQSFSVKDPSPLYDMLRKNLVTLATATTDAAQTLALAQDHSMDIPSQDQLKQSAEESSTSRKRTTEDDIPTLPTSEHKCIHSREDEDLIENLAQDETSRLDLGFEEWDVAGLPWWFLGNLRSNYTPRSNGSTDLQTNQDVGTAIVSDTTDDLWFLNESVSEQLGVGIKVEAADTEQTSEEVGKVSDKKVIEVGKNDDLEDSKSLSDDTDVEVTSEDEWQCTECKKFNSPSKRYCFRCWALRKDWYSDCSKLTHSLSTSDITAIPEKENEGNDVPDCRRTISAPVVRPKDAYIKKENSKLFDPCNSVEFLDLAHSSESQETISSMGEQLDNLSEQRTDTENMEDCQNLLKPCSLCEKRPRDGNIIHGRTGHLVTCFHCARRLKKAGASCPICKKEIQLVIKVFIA
Target sequence (Q00987 whole entry, looked up): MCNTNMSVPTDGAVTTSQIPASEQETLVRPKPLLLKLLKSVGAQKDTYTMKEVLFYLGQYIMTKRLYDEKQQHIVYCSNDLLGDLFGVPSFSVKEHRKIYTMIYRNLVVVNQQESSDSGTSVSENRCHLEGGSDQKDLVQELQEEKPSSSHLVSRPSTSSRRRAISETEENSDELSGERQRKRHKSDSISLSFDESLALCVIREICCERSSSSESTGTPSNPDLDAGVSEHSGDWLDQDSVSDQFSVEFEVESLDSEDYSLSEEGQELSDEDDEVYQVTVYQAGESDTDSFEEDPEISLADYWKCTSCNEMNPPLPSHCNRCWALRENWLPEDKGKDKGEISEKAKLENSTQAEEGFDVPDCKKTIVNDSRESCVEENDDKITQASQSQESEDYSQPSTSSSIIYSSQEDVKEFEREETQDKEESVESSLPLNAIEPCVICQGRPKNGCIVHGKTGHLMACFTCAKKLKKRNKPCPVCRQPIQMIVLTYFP
tim10-1 inh – tim10-1 yeast growth inhibition. S. cerevisiae tim10-1 ts strain growth, BacTiter-Glo, 24 h. inhibition, % at 20 µM. 2.2% of 330,000 active. AID 463190;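 active = inhibition of at least 40%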;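 note: mutant grown at 25 °C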
MPTP inh – permeability transition pore inhibition. isolated mouse mitochondria, Ca2+ swelling absorbance, 30 min. inhibition, % at 10 µM. 1.4% of 360,000 active. AID 602449;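 active = inhibition of 50% or more, scaled per plate between neutral and stimulator controls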
TIM10 conf – TIM10 yeast growth inhibition, confirmed. shares compounds with TIM10 inh. S. cerevisiae tim10 strain growth, BacTiter-Glo luminescence, 24 h. inhibition, % at 10 µM. 63% of 4,600 active. AID 463215;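 active = inhibition of yeast growth at or above a set limit in either of two replicates at 10 µM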; note: this counterscreen used the strain with wild-type TIM10
Numbers stand for hits; 0 = inactive; - = no result shown. Only some compounds are listed: those with a hit (about 6.3% of all), similar ones and a draw of the others.

SMILES	tim23-1 inh	TIM10 inh	Mdm2-MdmX inh	tim10-1 inh	MPTP inh	TIM10 conf
O=C(N/N=C/c1ccccn1)c1cc(-c2ccc3ccccc3c2)n[nH]1	0	60	0	0	0	0
COc1ccc(C(=O)Nc2ccc(OCC(F)(F)C(F)F)c(C(F)(F)F)c2)cc1OC	0	45	0	0	0	0
O=C(O)c1nnn(-c2cc(C(F)(F)F)cc(C(F)(F)F)c2)c1-c1ccccc1	0	41	0	0	0	0
Cc1ccc(NCC(=O)Nc2ccc(Br)cc2)cc1C	0	0	0	0	0	-
COc1ccc(C(=O)c2ccc(OC)c3cccc(O)c23)cc1OC	0	44	0	0	0	0
CC(C)NC(=O)Nc1ccc2c(c1)C(=O)N([C@@H](C)CO)C[C@@H](C)[C@H](CN(C)Cc1ccccc1)OCCCC[C@H](C)O2	-	-	-	-	0	-
CCN(CC)c1ncnc2c1ncn2[C@H]1CN(Cc2ccc(F)cc2)C[C@@H](CO)O1	-	-	-	-	0	-
Cn1c(/C=C/c2ccccc2)nc2ccccc21	0	55	0	0	0	48
CC(=O)Nc1cc(-c2ccc(N(C)C)cc2)cn2c(-c3ccc(F)cc3)cnc12	-	-	-	-	0	-
Cc1ccc(CN2CCN(/N=C\C(Br)=C\c3ccccc3)CC2)cc1	0	43.5	0	0	0	0
Cc1ccc(NCc2nnc(SCC(=O)N(Cc3ccccc3)C(C)(C)C)o2)c(C)c1	0	41	0	0	0	0
O=C(Nc1ccc(F)c(Cl)c1)c1ccc2c(=O)n3c(nc2c1)CCCCC3	0	60	0	0	0	46
CCCN(Cc1ccccc1)C(=S)NC(=O)c1ccccc1[N+](=O)[O-]	0	44	0	0	0	40
CC1(C)CC(=O)C2=C(C1)OC1=C(C(=O)CC(C)(C)C1)C2c1ccccc1Cl	-	-	-	-	0	-
C=CCn1c(=O)c(C(=O)Nc2ccc(C)cn2)c(O)c2ccccc21	0	0	0	0	0	-
CC1CCN(CCCn2c(SCC(=O)Nc3ccccc3Cl)nc3ccccc3c2=O)CC1	0	0	0	0	0	-
CC1(C(=O)Nc2cccc(C#N)c2)CCN1C(=O)C1(c2ccccc2)CC1 (stereo unspecified)	-	-	-	-	0	-
C#CCSc1nnnn1-c1cccc(Cl)c1	0	49	0	0	0	0
O=C(Nc1cnn(Cc2ccc(Cl)c(Cl)c2)c1)C12CC3CC(CC(C3)C1)C2	0	56	0	0	0	43
CN1CCN(S(=O)(=O)c2cccc(C(=O)Nc3nccs3)c2)CC1	0	0	0	0	0	-
C[C@H]1CN([C@@H](C)CO)C(=O)c2cc(Br)cnc2O[C@H]1CN(C)C(=O)Cc1ccccn1	-	-	-	-	0	-
COc1cc(NC(=O)CSc2cc(C)c3cc(C)cc(C)c3n2)c(C(=O)O)cc1OC	0	44.7	0	0	0	17.9
COc1cccc(NC(=O)CNC(=O)[C@@H]2Cc3ccccc3CN2C(=O)OC(C)(C)C)c1	0	0	0	0	0	-
COc1ccc2occ(C(=O)c3cccs3)c2c1	0	42	0	0	0	39
COC(=O)c1ccc2nc(C3CCCCC3)c(Cc3cccc(Cl)c3)n2c1	-	-	-	-	0	-
SMILES	tim23-1 inh	TIM10 inh	Mdm2-MdmX inh	tim10-1 inh	MPTP inh	TIM10 conf
O=C(Nc1cccc2ccccc12)N1CCc2ccccc2C1	0	40.3	0	0	0	0
CN(C)CCNC(=O)c1onc(CSc2ccncc2)c1C(=O)NCCN(C)C	0	0	0	0	0	-
Nc1ccc(C(=O)NC23CC4CC(CC(C4)C2)C3)cc1	0	0	0	0	0	-
O=S(=O)(CCN1CCCCC1)Oc1ccc(Cl)cc1Cl	0	50	0	0	0	0
O=C(Nc1ccc(Cc2ccncc2)cc1)c1ccc(Br)o1	0	44	0	0	0	36
Oc1ccccc1CN1CCN(C(O)(c2ccccc2)c2ccccc2)CC1	0	43	0	0	0	52
C=CCNC(=S)N/N=C(\C)c1cccc(OC)c1	0	41	0	0	0	0
O=C(COC(=O)c1c(F)cccc1F)NCc1cccs1	0	71	0	0	0	0
CC(C)N1CCC(C)(C(=O)Nc2cccc3c2CCCC3)C1 (stereo unspecified)	-	-	-	-	0	-
CC(C)[C@H](NS(=O)(=O)c1cccc(Cl)c1)C(=O)OCC(=O)N1CCN(c2ccccc2)CC1	0	47	0	0	0	0
COc1cc(OC)cc(C(=O)/C=C2\Sc3ccccc3N2C)c1	0	0	0	0	0	-
C/C(=N/NC(=O)c1nnn(-c2nonc2N)c1COc1ccccc1)c1ccccc1Cl	0	0	0	0	0	-
CN(Cc1ccccc1)C(=O)[C@@H]1CCCN1C(=O)[C@@H]1CCCN1C(=O)c1ccc(Cl)cc1	-	-	-	-	0	-
O=c1c(-c2ccccc2)n[nH]c2ccccc12	0	0	0	0	0	-
O=C(Nc1ccc(S(=O)(=O)N2CCOCC2)cc1)c1ccc(Cl)s1	0	41	0	0	0	0
Cc1cc(C(=O)CN2C(=O)CN(C)C2=O)c(C)n1-c1cccc(S(=O)(=O)N2CCOCC2)c1	0	0	0	0	0	-
Cc1cccc(C)c1-n1nnnc1C1(Nc2ccccc2)CCCCC1	0	0	0	0	0	-
Cc1ccc(S(=O)(=O)NCc2ccccc2Br)cc1	-	-	-	-	0	-
CC(=O)n1cc(Nc2ccccc2C(=O)O)c2ccccc21	0	0	0	0	0	-
Cc1ccc(Oc2ccc(-c3nc(N)nc(N)n3)cc2)cc1	0	45	0	0	0	0
O=C1Nc2ccccc2-n2nnnc2C1N1CCN(c2ccc(C(F)(F)F)cn2)CC1 (stereo unspecified)	-	-	-	-	0	-
COc1ccc(N2CCN(C(=O)c3ccc4c(c3)CCN4S(C)(=O)=O)CC2)cc1	-	-	-	-	0	-
Cc1cc(N/N=C/c2c[nH]c3ccccc23)c2ccccc2n1	0	53.5	0	0	0	33.8
CCOc1cc(C=O)c(Br)cc1OC1CCCC1	0	40.2	0	0	0	0
Cc1cccc(NC(=O)CCS(=O)(=O)c2ccc3nc(C)sc3c2)c1	-	-	-	-	0	-
SMILES	tim23-1 inh	TIM10 inh	Mdm2-MdmX inh	tim10-1 inh	MPTP inh	TIM10 conf
CC(C)N=C(NC#N)SCc1ccccc1F	0	0	0	0	0	-
COc1cc(OC)cc(C(=O)NC(=S)NCCc2ccccc2)c1	0	44	0	0	0	0
COc1ccc(NC(=O)c2cc(C3CCCCN3C(=O)c3ccccc3)on2)c(C)c1 (stereo unspecified)	-	-	-	-	0	-
COc1ccccc1C1CC(c2ccccc2)=NN1C(=S)Nc1ccccc1 (stereo unspecified)	0	41	0	0	0	0
Cc1cccc(NC(=O)c2cc([N+](=O)[O-])ccc2NCC2CCCO2)n1 (stereo unspecified)	0	49	0	0	0	43
O=C1CCCN1CCCNc1nc(NCc2ccccc2)nc2ccsc12	-	-	-	-	0	-
O=C(Nc1ccc2c(c1)nc1n2CCOC1)c1ccccc1	0	63.3	0	0	0	46.5
O=C(NC1CCc2ccccc21)c1cc(COc2ccc(F)cc2Cl)on1 (stereo unspecified)	0	68	0	0	0	0
Cc1ccc(/C=N/NC(=O)NN(C)c2ncc(C(F)(F)F)cc2Cl)cc1	0	40.9	0	0	0	44.7
Cc1cccc(Cn2ccc(NC(=O)c3ccc4c(c3)OCO4)n2)c1	0	40	0	0	0	34
